Reference: PubChem BioAssay
Activity calls are given as the source filed them.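 Rule for the calls, unless noted: active = visually confirmed hit in the image check and inhibition above 20%; inconclusive = visually confirmed hit but inhibition not above 20%; inactive = no visual hit in the image check.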

Assays:
[1] = inhibitors of TNFa-induced NFkB p65 translocation, primary screen, imaging, HUVEC, MLSMR starter and 10KST1 sets (AID 438;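 active = inhibition above 20% together with a positive visual image hit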;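 note: compound added about 3h40 before a 20 min TNFalpha stimulation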;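 for inhibition: signal is the nuclear over cytoplasmic p65 intensity ratio per well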); conditions: HUVEC TNFa-induced p65 nuclear translocation; cell count: measured here: nuclei count (cytotoxicity indicator), at 2.08 µM; inhibition: at 2 µM, stronger effect = higher value, 0% TNFa-plus-vehicle, 100% no-TNFa wells
[2] = reduction of polyQ htt aggregates in cells – imaging, exon1htt(103Q)mCFP cells, high-content imaging, primary screen (AID 483;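 active = visual image review flags a hit and inhibition of aggregation exceeds 20%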;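 note: compound exposure lasted 3 days before fixation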;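 for nuclei count: percent of the per-plate median nuclei count of sample wells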); conditions: exon1htt(103Q)mCFP cell line, aggregate imaging, at 2 µM; inhibition of aggregation: stronger effect = higher value; nuclei count: measured here: cell count, toxicity
[3] = endothelial E-selectin expression blockers – imaging, HUVEC, immunofluorescence, MLSMR starter and 10KST1 sets, primary screen (AID 487); conditions: HUVEC TNFalpha-induced E-selectin immunofluorescence imaging, at 2 µM; inhibition: stronger effect = higher value; nuclei count: measured here: cell number, toxicity;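 for inhibition: signal is fraction of cell area covered by stained E-selectin grains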;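 for nuclei count: 100% = median nuclei count of all wells on the same plate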
[4] = biological target: Voltage-gated potassium channel subunit beta-2 (Rattus norvegicus) (UniProt P62483); experiment: inhibitors of rat Kvbeta2 reductase activity – biochemical, NADPH fluorescence, primary screen (AID 622;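 active = fluorescence slope higher than the sample average by over 3 SD, cut at about -0.22 in these data, passing the limit was not always enough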;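 note: slope of raw intensity against log time taken from 70 to 1610 s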); conditions: recombinant KvBeta, 4-cyanobenzaldehyde reduction, at 10 µM, stronger effect = higher value
Chain of Voltage-gated potassium channel subunit beta-2 (Rattus norvegicus) (P62483 whole entry, looked up): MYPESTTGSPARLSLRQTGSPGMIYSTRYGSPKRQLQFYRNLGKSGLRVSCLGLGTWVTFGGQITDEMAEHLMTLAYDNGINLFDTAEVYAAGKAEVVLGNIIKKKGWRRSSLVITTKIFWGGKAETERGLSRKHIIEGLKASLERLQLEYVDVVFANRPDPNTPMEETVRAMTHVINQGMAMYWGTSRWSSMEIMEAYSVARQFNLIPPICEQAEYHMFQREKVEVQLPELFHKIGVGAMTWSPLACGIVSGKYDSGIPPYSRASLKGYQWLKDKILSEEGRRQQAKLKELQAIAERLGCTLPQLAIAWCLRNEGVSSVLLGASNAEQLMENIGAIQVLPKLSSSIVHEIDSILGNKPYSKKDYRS

[5] = biological target: Voltage-gated potassium channel subunit beta-2 (Rattus norvegicus) (UniProt P62483); experiment: enhancers of rat Kvbeta2 NADPH turnover – biochemical, NADPH fluorescence, primary screen (AID 623;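 active = NADPH fluorescence slope more negative than the mean of all samples by about 3 SD, 99.7% confidence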;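 note: fluorescence intensity change per second fitted from 20 to 320 s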); conditions: Recombinant KvBeta, NADPH fluorescence decrease slope, 10 min; at 10 µM; stronger effect = lower value
[6] = biological target: Alpha-2C adrenergic receptor (Homo sapiens) (UniProt P18825); experiment: compounds altering alpha2C-coupled GIRK flux – cell-based, HEK293 alpha2C/GIRK1/2, thallium flux, primary screen (AID 624;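 active = fluorescence slope after compound addition differing from the mean of all screened samples at 99.7% confidence, in either direction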;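 note: slope of fluorescence ratio to pre-addition baseline per second over 15 to 24 s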); conditions: thallium flux BTC fluorescence, at 10 µM, actives lie on both sides
Chain of Alpha-2C adrenergic receptor (Homo sapiens) (P18825 whole entry, looked up): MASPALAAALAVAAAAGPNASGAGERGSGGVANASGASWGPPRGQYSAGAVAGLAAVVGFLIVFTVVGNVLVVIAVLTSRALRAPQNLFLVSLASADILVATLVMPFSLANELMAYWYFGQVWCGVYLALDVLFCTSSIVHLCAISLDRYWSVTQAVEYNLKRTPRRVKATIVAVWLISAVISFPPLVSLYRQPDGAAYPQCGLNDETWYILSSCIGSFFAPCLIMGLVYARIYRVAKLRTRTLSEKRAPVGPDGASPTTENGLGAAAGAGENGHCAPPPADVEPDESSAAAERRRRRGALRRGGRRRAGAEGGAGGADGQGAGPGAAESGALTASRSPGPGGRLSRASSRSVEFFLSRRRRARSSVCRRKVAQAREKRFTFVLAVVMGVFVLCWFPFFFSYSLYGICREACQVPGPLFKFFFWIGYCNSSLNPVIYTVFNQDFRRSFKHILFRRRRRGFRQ

[7] = blockers of RIG-like receptor reporter activation – cell-based, Sendai virus stimulus, luciferase, 10K MLSCN set, TLR/RLR signaling modifier project, primary screen (AID 602276;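 active = inhibition at or above 50% at 10 µM; inactive = inhibition below 50%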;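 note: firefly luciferase from ISG56 promoter only with Renilla not read in this screen; 0% = Sendai virus plus DMSO and 100% = medium plus DMSO without virus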); conditions: HEK293 RL24 IRF3 luciferase reporter, at 10 µM, stronger effect = higher value
[8] = TLR3 IRF3 reporter activation blockers – cell-based, poly I:C stimulus, luciferase, 10K MLSCN set, primary screen (AID 602277;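 active = inhibition of the reporter signal at or above 50%; inactive = inhibition below 50%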); conditions: HEK293-TLR3 RL24 IRF3 luciferase reporter, at 10 µM, stronger effect = higher value

Compound | cell count [1] | inhibition [1] | inhibition of aggregation [2] | nuclei count [2] [%] | inhibition [3] | nuclei count [3] [%] | fluorescence slope [4] | NADPH fluorescence slope [5] | slope [6] | inhibition [7] | inhibition [8]
CSCCC(N=CC1=C(O)CC(C)(C)CC1=O)C(=O)O (configuration not stated) | 405 | 1.8% (inactive) | -10.8% (inactive) | 104 | -0.2% (inactive) | 118 | -0.363 (inactive) | -4.2e-05 (inactive) | 0.00607 (inactive) | 15.3% (inactive) | 22.3% (inactive)
CCOc1ccc2nc(NC(=O)CSc3nc4ccccc4c(=O)n3Cc3ccco3)sc2c1 | 654 | -6.1% (inactive) | -5.6% (inactive) | 115 | -65.7% (inactive) | 132 | -0.413 (inactive) | 9.6e-06 (inactive) | 0.00934 (active) | 15.6% (inactive) | 10% (inactive)
CCOc1nc(-c2ccccc2)ccc1-c1noc(-c2ccc(OC)c(OC)c2)n1 | 418 | 11.7% (inactive) | -27.9% (inactive) | 99.7 | -27% (inactive) | 107 | -0.385 (inactive) | 5.6e-06 (inactive) | 0.0092 (inactive) | 8.22% (inactive) | 9.49% (inactive)
COc1ccc2cc(CN(CCO)C(=O)c3ccccc3F)c(=O)[nH]c2c1 | 474 | 9.4% (inactive) | -16% (inactive) | 108 | -93% (inactive) | 110 | -0.496 (inactive) | 5.3e-06 (inactive) | 0.00191 (inactive) | -11.1% (inactive) | -5.69% (inactive)
CCn1c(=O)c(C(=O)Nc2cccnc2)c(O)c2ccccc21 | 362 | 4.1% (inactive) | 7% (inactive) | 105 | -39.9% (inactive) | 107 | -0.465 (inactive) | -4.5e-05 (inactive) | 0.00569 (inactive) | -1.35% (inactive) | -9.19% (inactive)
c1ccc(OCc2nc3ccccc3[nH]2)cc1 | 443 | -6.5% (inactive) | 9.8% (inactive) | 75.8 | -77.6% (inactive) | 132 | -0.392 (inactive) | -5.8e-05 (inactive) | 0.00568 (inactive) | -47.4% (inactive) | -118% (inactive)
CC1CN(S(=O)(=O)c2ccc(Cl)c(C(F)(F)F)c2)CC(C)O1 (configuration not stated) | 390 | 6.1% (inactive) | -1.4% (inactive) | 105 | 0.5% (inactive) | 110 | -0.31 (inactive) | -4e-05 (inactive) | 0.0059 (inactive) | 7.15% (inactive) | 0.275% (inactive)
Cc1ccc(O)c(-c2cc3ccccc3[nH]2)c1 | 616 | -4.8% (inactive) | 20% (inactive) | 98.8 | -37.9% (inactive) | 109 | -0.46 (inactive) | -3.3e-05 (inactive) | 0.00556 (inactive) | -4.2% (inactive) | -87.3% (inactive)
Fc1ccc(Cn2nnc(-c3ccc(CN4CCOCC4)cc3)n2)cc1 | 299 | 4.3% (inactive) | 11.5% (inactive) | 102 | 9.3% (inactive) | 117 | -0.44 (inactive) | -1.1e-05 (inactive) | 0.00406 (inactive) | -2.6% (inactive) | -37.2% (inactive)
Cc1cccc(-c2nnn(CC/C(N)=N/O)n2)c1 | 321 | -4.8% (inactive) | -1.8% (inactive) | 84.2 | 25.6% (inactive) | 90.5 | -0.496 (inactive) | -2.1e-05 (inactive) | 0.00549 (inactive) | 2.73% (inactive) | -10.7% (inactive)
COc1cccc(NC(=O)N2CCN(C(=O)C(Cc3ccc(OC)c(OC)c3)NC(C)=O)CC2)c1 (configuration not stated) | 364 | -0.5% (inactive) | -4% (inactive) | 107 | -47.6% (inactive) | 99.9 | -0.355 (inactive) | -3.6e-05 (inactive) | 0.00701 (inactive) | 12.1% (inactive) | 22.8% (inactive)
CC(C)[C@H](NC(=O)NC1CCCC1)C(=O)O | 252 | 2.5% (inactive) | 7.6% (inactive) | 87.5 | 3.3% (inactive) | 91.7 | -0.462 (inactive) | 2e-05 (inactive) | 0.0056 (inactive) | 5.42% (inactive) | 16.1% (inactive)
CC(=O)NC(CCS(C)(=O)=O)C(=O)Nc1cccc(C)c1C (configuration not stated) | 576 | 4.3% (inactive) | 0.4% (inactive) | 110 | -6.3% (inactive) | 117 | -0.542 (inactive) | -7e-05 (inactive) | 0.00627 (inactive) | 17.7% (inactive) | 38.7% (inactive)
COc1ccc(C2CC(=O)C(C=NCCCN3CCOCC3)=C(O)C2)cc1 (configuration not stated) | 392 | -4.9% (inactive) | 14% (inactive) | 80.7 | 3% (inactive) | 87.7 | -0.351 (inactive) | -1.5e-05 (inactive) | 0.00635 (inactive) | 14.7% (inactive) | 32.7% (inactive)
COc1ccc(C(=O)N2CCN(c3nc4cc(C)ccc4cc3C#N)CC2)c(OC)c1 | 383 | 7.6% (inactive) | -9.9% (inactive) | 102 | -49.6% (inactive) | 115 | -0.595 (inactive) | -2.2e-05 (inactive) | 0.00559 (inactive) | 14.5% (inactive) | 22% (inactive)
CCn1c(C)nc2cc(C(=O)OCCC(F)(F)F)ccc21 | 531 | -9% (inactive) | -1.8% (inactive) | 106 | 6.2% (inactive) | 92.5 | -0.263 (inactive) | -2.2e-05 (inactive) | 0.00759 (inactive) | -16.4% (inactive) | -104% (inactive)
COc1ccc(CN(CC(=O)NCC2CCCO2)C(=O)CNS(=O)(=O)c2ccc(C)cc2)cc1 (configuration not stated) | 589 | -20.2% (inactive) | -5.2% (inactive) | 119 | -52.4% (inactive) | 92.4 | 0.012 (inactive) | -3.8e-05 (inactive) | 0.00362 (inactive) | 9.43% (inactive) | 3.49% (inactive)
COc1ccccc1NC(=O)CSc1nnnn1-c1ccc2c(c1)OCO2 | 349 | -9.4% (inactive) | 21.1% (inactive) | 88.6 | -122% (inactive) | 104 | -0.487 (inactive) | 3.9e-05 (inactive) | 0.00668 (inactive) | 12.2% (inactive) | 26.1% (inactive)
CCOC(=O)c1cc(NC(=O)SCC(=O)O)c(C)nc1C | 762 | 5.1% (inactive) | -19.7% (inactive) | 111 | -99.8% (inactive) | 128 | -0.484 (inactive) | -3.2e-05 (inactive) | 0.0071 (inactive) | 7.76% (inactive) | 9.57% (inactive)
COc1cccc(NC(=O)CSc2nnc(-c3cc(-c4ccccn4)nc4ccccc34)o2)c1 | 578 | -14.5% (inactive) | -14.5% (inactive) | 112 | -102% (inactive) | 141 | -0.57 (inactive) | -2e-06 (inactive) | 0.00553 (inactive) | 1.87% (inactive) | 0.453% (inactive)
OC1C=CSc2nc3ccccc3n21 (configuration not stated) | 398 | 4.9% (inactive) | -12.9% (inactive) | 102 | -50.3% (inactive) | 113 | -0.467 (inactive) | -3.8e-05 (inactive) | 0.00527 (inactive) | 4.8% (inactive) | 17.8% (inactive)
CCN(CC)S(=O)(=O)c1ccc(NC2c3ccccc3C(=O)N2CCN2CCOCC2)cc1 (configuration not stated) | 534 | -12.6% (inactive) | 24.2% (inactive) | 95.3 | -147% (inactive) | 128 | -0.611 (inactive) | 1.3e-05 (inactive) | 0.00571 (inactive) | 4.22% (inactive) | 10.7% (inactive)
CC(=O)c1cn(CC(=O)NCc2ccc3c(c2)OCO3)c2ccccc12 | 326 | -2.1% (inactive) | -11.9% (inactive) | 108 | -24.5% (inactive) | 107 | -0.534 (inactive) | -9.1e-05 (inactive) | 0.00566 (inactive) | 11.9% (inactive) | 9.83% (inactive)
COc1ccc(CN(CC(=O)NCc2ccco2)C(=O)CCC(=O)Nc2nccs2)cc1 | 438 | 3.6% (inactive) | -4.3% (inactive) | 102 | -24.4% (inactive) | 114 | -0.403 (inactive) | -3.8e-05 (inactive) | 0.00588 (inactive) | 11.3% (inactive) | 12.7% (inactive)
Brc1ccc(-c2csc(/N=C/N3CCOCC3)n2)cc1 | 531 | -3.6% (inactive) | -0.1% (inactive) | 97.4 | 13.5% (inactive) | 102 | -0.521 (inactive) | -8.8e-05 (inactive) | 0.00566 (inactive) | -73.1% (inactive) | -171% (inactive)
COc1cccc(C(=O)NCc2nnc(SCC(=O)Nc3nccs3)n2-c2ccccc2)c1 | 756 | -9.1% (inactive) | -1.7% (inactive) | 120 | -20.4% (inactive) | 107 | -0.626 (inactive) | 1.6e-05 (inactive) | 0.0057 (inactive) | 10.5% (inactive) | 35.1% (inactive)
Cc1noc(/C=C/N(C)C)c1S(=O)(=O)N1CCCC(C(=O)NCCC2=CCCCC2)C1 (configuration not stated) | 518 | 0.9% (inactive) | -2.1% (inactive) | 105 | -25.3% (inactive) | 115 | -0.548 (inactive) | -1.2e-05 (inactive) | 0.00579 (inactive) | 1.59% (inactive) | -0.365% (inactive)
